Measurements as given in publication PMC7862700, “An all-to-all approach to the identification of sequence-specific readers for epigenetic DNA modifications on cytosine”.

Columns and labels:
Assay in all cases: DAPPL (digital affinity profiling via proximity ligation, sequencing); 10 mM Tris-HCl pH 7.5, 50 mM NaCl, 1 mM DTT, 4% glycerol, room temperature, 30 min; GST-TFs on glutathione beads, 16-mer random dsDNA library, 0.1% formaldehyde crosslink after washing; high values mean tight binding
Conditions in all cases: protein: recombinant; tags: N-terminal GST; dsDNA, one strand shown
FLI1 = target: T1, FLI1 (Homo sapiens, UniProt Q01543 1-452)
T1 sequence: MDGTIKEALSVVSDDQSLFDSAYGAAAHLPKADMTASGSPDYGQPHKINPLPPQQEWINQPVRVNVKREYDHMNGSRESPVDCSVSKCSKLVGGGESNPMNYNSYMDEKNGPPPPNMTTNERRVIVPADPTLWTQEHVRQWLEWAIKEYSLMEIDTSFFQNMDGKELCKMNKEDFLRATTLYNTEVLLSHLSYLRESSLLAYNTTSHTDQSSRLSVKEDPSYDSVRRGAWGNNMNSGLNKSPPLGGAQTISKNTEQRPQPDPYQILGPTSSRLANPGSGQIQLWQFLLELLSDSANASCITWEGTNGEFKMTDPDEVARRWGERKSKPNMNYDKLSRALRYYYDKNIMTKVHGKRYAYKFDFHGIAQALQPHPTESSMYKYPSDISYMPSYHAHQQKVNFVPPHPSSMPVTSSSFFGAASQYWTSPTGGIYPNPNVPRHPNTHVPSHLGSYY
Procedure, shortened: (§1)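 Human transcription factors were made in yeast as GST fusions, captured on glutathione beads and barcoded with DNA. With a tag-only sample included, the pool was incubated with 200 nmole of a random double-stranded 16-mer DNA library in Tris/NaCl/DTT/glycerol buffer at room temperature for 30 min, then crosslinked with 0.1% formaldehyde after washing, ligated by proximity, amplified and sequenced. For binding signal, each hexamer's read frequency for a factor is divided by its frequency for the tag-only sample.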

ELK1 = target: T2, ELK1 (Homo sapiens, UniProt P19419 1-428)
T2 sequence: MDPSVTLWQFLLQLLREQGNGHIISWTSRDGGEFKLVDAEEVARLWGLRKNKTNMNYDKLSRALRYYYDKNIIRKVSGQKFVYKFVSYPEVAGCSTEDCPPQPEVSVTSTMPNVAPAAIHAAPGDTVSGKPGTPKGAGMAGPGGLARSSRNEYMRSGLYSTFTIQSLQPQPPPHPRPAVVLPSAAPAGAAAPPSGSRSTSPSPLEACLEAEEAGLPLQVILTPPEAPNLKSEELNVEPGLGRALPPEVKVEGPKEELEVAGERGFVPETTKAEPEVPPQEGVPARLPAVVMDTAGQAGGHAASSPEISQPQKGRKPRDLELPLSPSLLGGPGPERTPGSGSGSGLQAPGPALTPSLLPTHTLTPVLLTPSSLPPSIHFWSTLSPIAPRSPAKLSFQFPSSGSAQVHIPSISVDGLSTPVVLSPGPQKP
Procedure, shortened: as §1

GABPA = target: T3, GABPA (Homo sapiens, UniProt Q06546 1-454)
T3 sequence: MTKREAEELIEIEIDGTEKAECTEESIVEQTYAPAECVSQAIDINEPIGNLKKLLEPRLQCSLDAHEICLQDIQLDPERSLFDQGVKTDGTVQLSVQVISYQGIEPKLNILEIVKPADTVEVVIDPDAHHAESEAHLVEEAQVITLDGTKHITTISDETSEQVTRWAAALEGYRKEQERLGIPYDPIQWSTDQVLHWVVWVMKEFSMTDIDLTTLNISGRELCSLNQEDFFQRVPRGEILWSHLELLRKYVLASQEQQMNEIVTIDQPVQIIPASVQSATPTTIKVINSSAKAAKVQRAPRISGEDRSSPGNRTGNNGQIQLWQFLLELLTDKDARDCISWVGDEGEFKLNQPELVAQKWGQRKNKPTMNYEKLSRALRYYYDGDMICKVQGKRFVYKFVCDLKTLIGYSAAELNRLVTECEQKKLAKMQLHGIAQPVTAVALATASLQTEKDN
Procedure, shortened: as §1

ERG = target: T4, ERG (Homo sapiens, UniProt P11308 1-479)
T4 sequence: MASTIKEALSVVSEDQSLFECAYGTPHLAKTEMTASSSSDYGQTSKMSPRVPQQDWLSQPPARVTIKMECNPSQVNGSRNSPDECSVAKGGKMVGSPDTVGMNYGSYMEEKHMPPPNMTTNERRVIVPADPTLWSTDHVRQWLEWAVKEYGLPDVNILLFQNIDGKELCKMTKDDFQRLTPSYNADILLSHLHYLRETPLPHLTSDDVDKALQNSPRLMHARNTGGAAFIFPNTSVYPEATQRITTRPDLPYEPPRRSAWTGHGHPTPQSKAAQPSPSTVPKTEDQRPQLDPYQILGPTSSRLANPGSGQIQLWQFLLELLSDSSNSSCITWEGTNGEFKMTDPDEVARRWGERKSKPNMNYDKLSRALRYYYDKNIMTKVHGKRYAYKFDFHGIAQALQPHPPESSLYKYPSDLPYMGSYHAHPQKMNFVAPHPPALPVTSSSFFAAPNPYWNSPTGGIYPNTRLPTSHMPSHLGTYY
Procedure, shortened: as §1

ELF1 = ELF1 (Homo sapiens, UniProt P32519 1-619)
Procedure, shortened: as §1

EHF = target: T5, EHF (Homo sapiens, UniProt Q9NZC4 1-300)
T5 sequence: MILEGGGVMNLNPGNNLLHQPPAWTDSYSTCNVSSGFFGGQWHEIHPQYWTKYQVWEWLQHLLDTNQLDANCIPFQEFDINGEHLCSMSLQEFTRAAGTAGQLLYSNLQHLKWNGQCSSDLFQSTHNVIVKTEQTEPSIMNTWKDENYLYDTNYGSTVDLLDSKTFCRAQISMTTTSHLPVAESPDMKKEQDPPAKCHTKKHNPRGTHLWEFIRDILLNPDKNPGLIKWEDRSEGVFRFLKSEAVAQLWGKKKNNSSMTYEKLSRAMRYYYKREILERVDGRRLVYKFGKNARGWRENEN
Procedure, shortened: as §1

SPI1 = SPI1 (Homo sapiens, UniProt P17947 1-270)
Procedure, shortened: as §1

SPIB = SPIB (Homo sapiens, UniProt Q01892 1-262)
Procedure, shortened: as §1

ELK3 = target: T6, ELK3 (Homo sapiens, UniProt P41970 1-407)
T6 sequence: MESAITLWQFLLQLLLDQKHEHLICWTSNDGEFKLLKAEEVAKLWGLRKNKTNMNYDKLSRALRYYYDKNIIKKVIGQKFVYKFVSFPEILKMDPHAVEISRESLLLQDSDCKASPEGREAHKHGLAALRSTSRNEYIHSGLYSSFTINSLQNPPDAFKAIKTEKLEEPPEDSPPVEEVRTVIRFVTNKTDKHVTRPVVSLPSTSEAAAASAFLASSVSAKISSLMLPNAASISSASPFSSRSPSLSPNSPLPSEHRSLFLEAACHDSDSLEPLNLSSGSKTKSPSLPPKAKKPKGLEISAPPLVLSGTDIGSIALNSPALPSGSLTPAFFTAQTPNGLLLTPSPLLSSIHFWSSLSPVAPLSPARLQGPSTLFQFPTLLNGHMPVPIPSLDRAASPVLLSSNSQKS
Procedure, shortened: as §1

ELF1, sequence (P32519 whole entry): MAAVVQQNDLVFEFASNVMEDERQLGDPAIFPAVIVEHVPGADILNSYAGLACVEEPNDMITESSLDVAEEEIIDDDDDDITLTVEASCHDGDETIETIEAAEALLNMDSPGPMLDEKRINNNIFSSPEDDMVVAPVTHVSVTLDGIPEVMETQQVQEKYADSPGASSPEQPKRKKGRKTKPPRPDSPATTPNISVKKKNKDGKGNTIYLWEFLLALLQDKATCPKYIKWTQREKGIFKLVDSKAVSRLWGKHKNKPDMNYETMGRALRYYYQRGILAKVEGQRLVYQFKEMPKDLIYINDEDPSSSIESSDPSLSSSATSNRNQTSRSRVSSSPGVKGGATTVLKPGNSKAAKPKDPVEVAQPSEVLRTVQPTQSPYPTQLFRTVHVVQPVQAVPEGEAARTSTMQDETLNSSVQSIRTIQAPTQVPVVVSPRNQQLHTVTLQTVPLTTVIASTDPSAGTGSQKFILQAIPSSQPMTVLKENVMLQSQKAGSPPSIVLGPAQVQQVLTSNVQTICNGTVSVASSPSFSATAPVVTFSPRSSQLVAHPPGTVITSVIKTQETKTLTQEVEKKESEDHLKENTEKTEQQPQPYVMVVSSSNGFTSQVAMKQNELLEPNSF
SPIB, sequence (Q01892 whole entry): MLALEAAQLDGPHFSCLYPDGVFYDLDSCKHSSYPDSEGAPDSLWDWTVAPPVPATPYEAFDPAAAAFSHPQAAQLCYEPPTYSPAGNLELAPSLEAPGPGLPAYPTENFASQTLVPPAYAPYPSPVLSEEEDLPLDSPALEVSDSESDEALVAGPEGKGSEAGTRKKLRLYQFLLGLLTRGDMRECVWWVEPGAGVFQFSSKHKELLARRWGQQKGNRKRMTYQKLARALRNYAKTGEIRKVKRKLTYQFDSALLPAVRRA

ATTCCG was tested. Which binding signal (FLI1) did it give?
Its binding signal is 1.84 fold enrichment (6-mer frequency, TF over GST control).

And the binding signal (ELK1)?
The binding signal was 1.84 fold enrichment (6-mer frequency, TF over GST control).

What about the binding signal (GABPA) of the same sequence?
The binding signal was 1.65 fold enrichment (6-mer frequency, TF over GST control).

And the binding signal (ERG)?
The binding signal was 1.82 fold enrichment (6-mer frequency, TF over GST control).

What about the binding signal (ELF1) of the same sequence?
Its binding signal is 1.61 fold enrichment (6-mer frequency, TF over GST control).

And the binding signal (EHF)?
The binding signal was 1.86 fold enrichment (6-mer frequency, TF over GST control).

And the binding signal (SPI1)?
The binding signal was 1.69 fold enrichment (6-mer frequency, TF over GST control).

And the binding signal (SPIB)?
The binding signal was 1.78 fold enrichment (6-mer frequency, TF over GST control).

And the binding signal (ELK3)?
The binding signal was 1.78 fold enrichment (6-mer frequency, TF over GST control).
